Measurements reported in PubChem BioAssay (NCATS).
“And” between values parts separate entries of the source, which are not always exact repeats. Identical values can stand only once. Inconclusive results are not listed. A call without a number means that no potency is given here. A structure can be active in one record and inactive in another. The source made the active and inactive calls. Unless noted, the call rests on the fitted dose curve; in most records, active means well fitted curve in the direction sought with a large enough effect; inconclusive means small, poorly fitted or top-dose-only effect, or another doubt; inactive means no such curve, though single readings can be large; an effect the other way counts as inactive or inconclusive.

Legend:
[1] = AP1 Signaling Pathway (AID 357; active means well fitted curve in either direction with a large enough effect, not every such curve was filed as active); conditions: ME-180 AP-1-bla reporter, EGF-induced, beta-lactamase ratio, 5 h; at 38 µM (top of the series)
How it was run: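 Titration-series screen for positive or negative modulators of EC50 EGF-induced signaling in ME-180 cells carrying an AP-1-driven beta-lactamase reporter. After 5 hours at 37 degrees Celsius, CCF4 460nm/530nm emission ratio gave %Activity; AC50 values derived.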

[2] = NFAT Signaling Pathway (AID 444; active means well fitted curve in either direction with a large enough effect, not every such curve was filed as active;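 further: carbachol stimulus at about its EC50 of 1 µM final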); conditions: Jurkat NFAT-bla M1, carbachol, beta-lactamase ratio, 5 h; at 38 µM (top of the series)
How it was run: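 Jurkat cells carrying an NFAT-driven β-lactamase reporter and co-transfected muscarinic M1 receptor were treated with compound plus carbachol (1 uM final, an EC50 level) for 5 h at 37 °C. CCF4 loading followed for 1 h at RT; 460/530 nm ratio gave %activity.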

[3] = Stat Signaling Pathway (AID 446; active means well fitted curve in either direction with a large enough effect, not every such curve was filed as active;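 further: ME-180 cervical cancer cells given 40 pM IL-6 alongside compound; SIE-controlled beta-lactamase reporter measured as 460/530 nm FRET emission ratio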); conditions: ME-180 SIE beta-lactamase reporter, IL-6 stimulated, 5 h; at 38 µM (top of the series)
How it was run: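 Reporter line: ME-180 cervical carcinoma, SIE-beta-lactamase. Treatment: compound with 40 pM IL-6, 5 hrs, 37 C, in low-serum OPTI-MEM with 10 mM HEPES pH 7.3. Detection: 460/530 nm fluorescence.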

[4] = biological target: Glucocorticoid receptor (Homo sapiens) (UniProt P04150); assay: GR-GFP Redistribution (AID 450;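 active means compounds whose dose series gives a full or clear partial fitted curve of increased nuclear translocation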; further: potency means the concentration at half of the fitted maximal effect); conditions: U2OS GR-GFP nuclear translocation, laser cytometry, 2 h
Glucocorticoid receptor (Homo sapiens), sequence (P04150 whole entry, looked up, the tested form may be a part): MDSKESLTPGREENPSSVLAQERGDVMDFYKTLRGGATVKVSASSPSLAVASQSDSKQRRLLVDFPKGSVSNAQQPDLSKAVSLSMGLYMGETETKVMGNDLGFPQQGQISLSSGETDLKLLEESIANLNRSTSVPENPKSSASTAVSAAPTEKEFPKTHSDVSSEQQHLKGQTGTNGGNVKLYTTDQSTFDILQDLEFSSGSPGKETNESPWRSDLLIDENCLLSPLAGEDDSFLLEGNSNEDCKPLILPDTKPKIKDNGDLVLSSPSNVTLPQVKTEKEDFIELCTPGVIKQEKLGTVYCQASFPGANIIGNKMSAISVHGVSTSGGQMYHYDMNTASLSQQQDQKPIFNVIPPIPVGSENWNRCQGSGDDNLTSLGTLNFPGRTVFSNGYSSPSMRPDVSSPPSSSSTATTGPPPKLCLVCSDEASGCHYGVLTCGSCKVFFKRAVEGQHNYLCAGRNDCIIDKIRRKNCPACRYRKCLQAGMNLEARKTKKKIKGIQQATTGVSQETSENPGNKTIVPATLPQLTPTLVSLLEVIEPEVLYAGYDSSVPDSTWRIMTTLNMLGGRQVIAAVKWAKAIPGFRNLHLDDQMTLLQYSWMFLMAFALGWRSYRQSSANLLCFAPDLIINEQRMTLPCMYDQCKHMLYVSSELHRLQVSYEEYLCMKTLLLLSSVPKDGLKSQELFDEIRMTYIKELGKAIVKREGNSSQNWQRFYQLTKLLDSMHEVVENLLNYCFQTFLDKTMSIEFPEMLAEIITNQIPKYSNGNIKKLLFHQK

[5] = biological target: Glucocorticoid receptor (Homo sapiens) (UniProt P04150); assay: GR-EFC Redistribution (AID 451; calls by dose curve; further: potency means the concentration at half of the fitted maximal effect); conditions: CHO-K1 GR-EFC translocation, beta-gal luminescence, 2 h
How it was run: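 CHO-K1 cells stably expressing nuclear-localized β-gal enzyme acceptor and GR fused C-terminally to the enzyme donor fragment; ligand-driven nuclear translocation restores β-gal by complementation. Compounds titrated up to 46 uM final, 2 h at 37 °C; luminescence read.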

[6] = biological target: Mitogen-activated protein kinase 10 (Mus musculus) (UniProt Q61831); assay: JNK3 AlphaScreen Assay (AID 530; active means well fitted curve in either direction with a large enough effect, not every such curve was filed as active;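 further: kinase came from lysate of stimulated human HepG2 cells; signal reports phosphorylation of biotinylated GST-cJun 1-79 at Ser73 with 10 µM ATP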); conditions: JNK3 lysate, c-Jun phosphorylation; series mostly up to 57.1 µM
How it was run: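 Inhibitors reduce antibody binding to phosphorylated biotin-cJun, lowering AlphaScreen luminescence. Lysates from HepG2 cells pre-activated by IL-1beta plus TNF-alpha supplied JNK3; compounds were titrated.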

[7] = biological target: 3',5'-cyclic-AMP phosphodiesterase 4B (Homo sapiens) (UniProt Q07343); assay: qHTS Assay for Inhibitors of PDE-IV (AID 607; active means well fitted activation curve with a large enough effect in the main read-out, with a control signal flat, not every such curve was filed as active); conditions: HEK293 ACTOne CNG channel cells, membrane potential fluorescence; series mostly up to 22.9 µM
3',5'-cyclic-AMP phosphodiesterase 4B (Homo sapiens), sequence (Q07343 whole entry, looked up): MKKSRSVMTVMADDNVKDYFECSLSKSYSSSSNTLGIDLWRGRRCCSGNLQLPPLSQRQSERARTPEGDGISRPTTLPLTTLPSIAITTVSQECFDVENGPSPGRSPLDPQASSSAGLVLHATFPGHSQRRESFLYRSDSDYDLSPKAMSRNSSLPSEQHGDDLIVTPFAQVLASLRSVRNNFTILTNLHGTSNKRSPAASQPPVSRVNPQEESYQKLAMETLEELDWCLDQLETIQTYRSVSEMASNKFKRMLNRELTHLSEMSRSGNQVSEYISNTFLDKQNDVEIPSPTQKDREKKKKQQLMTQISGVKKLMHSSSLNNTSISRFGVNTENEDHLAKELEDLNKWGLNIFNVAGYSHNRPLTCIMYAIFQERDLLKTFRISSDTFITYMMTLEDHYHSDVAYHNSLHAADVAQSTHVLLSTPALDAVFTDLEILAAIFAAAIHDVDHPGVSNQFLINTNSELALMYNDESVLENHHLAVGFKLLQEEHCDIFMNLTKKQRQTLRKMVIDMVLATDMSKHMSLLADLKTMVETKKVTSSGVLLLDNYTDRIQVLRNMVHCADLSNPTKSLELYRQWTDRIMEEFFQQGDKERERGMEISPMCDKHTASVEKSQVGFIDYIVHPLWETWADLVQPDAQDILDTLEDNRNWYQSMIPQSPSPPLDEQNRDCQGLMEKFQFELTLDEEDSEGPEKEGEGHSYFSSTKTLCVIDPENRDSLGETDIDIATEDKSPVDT
How it was run: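 Cell-based read-out of cAMP via a modified cyclic nucleotide-gated channel and membrane potential dye (535/590 nm) in HEK293 cells expressing PDE4 endogenously. Compounds tested up to 22.9 uM final; 100 uM RO 20-1724 reference.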

[8] = biological target: Guanine nucleotide-binding protein G(i) subunit alpha-1 (Homo sapiens) (UniProt P63096); assay: qHTS Assay for Inhibitors of RGS12 GoLoco Motif Activity (Green Fluorophore) (AID 879); conditions: Galphai1/FITC-RGS12 GoLoco peptide, fluorescence polarization; series mostly up to 57.1 µM;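 further: negative values mean loss of peptide binding seen as reduced polarization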
Guanine nucleotide-binding protein G(i) subunit alpha-1 (Homo sapiens), sequence (P63096 whole entry, looked up): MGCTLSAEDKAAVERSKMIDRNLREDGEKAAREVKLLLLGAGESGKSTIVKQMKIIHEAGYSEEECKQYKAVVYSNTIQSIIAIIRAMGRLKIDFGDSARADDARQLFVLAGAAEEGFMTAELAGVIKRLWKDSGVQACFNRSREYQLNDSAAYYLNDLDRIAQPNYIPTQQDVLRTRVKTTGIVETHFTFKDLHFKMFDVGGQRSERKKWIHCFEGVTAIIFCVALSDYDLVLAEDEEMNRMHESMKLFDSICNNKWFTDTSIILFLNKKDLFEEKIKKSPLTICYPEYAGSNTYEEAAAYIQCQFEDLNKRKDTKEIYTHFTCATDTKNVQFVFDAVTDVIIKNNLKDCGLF
How it was run: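 Fluorescence polarization assay: 50 nM Gαi1 with 10 nM FITC-labeled RGS12 GoLoco peptide in 10 mM Tris pH 7.5, 150 mM NaCl, 0.1 mM GDP, 0.05% NP40, 10 min at room temperature with compound.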

[9] = qHTS Assay for Identification of Small Molecule Agonists for Thrombopoietin (TPO) Signaling Pathway (AID 917); conditions: TPO signaling pathway reporter cells, agonist qHTS, stimulated with TPO at its EC50; series mostly up to 38.5 µM
How it was run: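 IL-3-dependent murine pro-B Ba/F3 cells, stably transfected with human TPO receptor and GpIIb-promoter luciferase, are incubated 24 hrs at 37 C with test compound and 26 pM TPO; luciferase signal is read after 10 min at room temperature.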

[10] = biological target: Pyruvate kinase (Leishmania mexicana) (UniProt Q27686); assay: qHTS Validation Assay for Inhibitors of Leishmania Mexicana Pyruvate Kinase (AID 945); conditions: purified L. mexicana pyruvate kinase, enzyme activity, E451W mutant enzyme; series mostly up to 57.5 µM
Pyruvate kinase (Leishmania mexicana), sequence (Q27686 2-499 E452W): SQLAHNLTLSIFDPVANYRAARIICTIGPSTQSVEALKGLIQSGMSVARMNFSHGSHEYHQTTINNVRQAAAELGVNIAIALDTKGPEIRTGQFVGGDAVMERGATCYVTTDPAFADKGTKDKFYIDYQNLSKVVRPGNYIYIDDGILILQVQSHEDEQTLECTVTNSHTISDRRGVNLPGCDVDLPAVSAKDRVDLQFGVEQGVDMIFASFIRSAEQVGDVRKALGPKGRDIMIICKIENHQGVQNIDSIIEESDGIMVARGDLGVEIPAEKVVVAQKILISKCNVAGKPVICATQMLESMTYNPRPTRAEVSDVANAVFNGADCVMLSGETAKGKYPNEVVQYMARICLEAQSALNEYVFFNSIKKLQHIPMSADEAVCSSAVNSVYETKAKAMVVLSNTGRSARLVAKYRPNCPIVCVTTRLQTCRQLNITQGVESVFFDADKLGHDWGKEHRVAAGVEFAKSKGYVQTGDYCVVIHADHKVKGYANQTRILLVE
How it was run: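 Compounds are tested as eight-point concentration series. Reactions contain 0.2 nM LmPYK E451W, 0.5 mM PEP, 0.1 mM ADP, 7 mM MgCl2 and 50 mM KCl at pH 7.2, run 1 h at room temperature, then read by PKLight luminescence.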

[11] = biological target: Pyruvate kinase PKM (Homo sapiens) (UniProt P14618); assay: qHTS Assay for Activators of Human Muscle Pyruvate Kinase (AID 954; active means well fitted curve in the direction sought with a large enough effect, not every such curve was filed as active); conditions: purified human muscle pyruvate kinase, luciferase-coupled luminescence, 1 h; series mostly up to 57.5 µM
Pyruvate kinase PKM (Homo sapiens), sequence (P14618 whole entry, looked up): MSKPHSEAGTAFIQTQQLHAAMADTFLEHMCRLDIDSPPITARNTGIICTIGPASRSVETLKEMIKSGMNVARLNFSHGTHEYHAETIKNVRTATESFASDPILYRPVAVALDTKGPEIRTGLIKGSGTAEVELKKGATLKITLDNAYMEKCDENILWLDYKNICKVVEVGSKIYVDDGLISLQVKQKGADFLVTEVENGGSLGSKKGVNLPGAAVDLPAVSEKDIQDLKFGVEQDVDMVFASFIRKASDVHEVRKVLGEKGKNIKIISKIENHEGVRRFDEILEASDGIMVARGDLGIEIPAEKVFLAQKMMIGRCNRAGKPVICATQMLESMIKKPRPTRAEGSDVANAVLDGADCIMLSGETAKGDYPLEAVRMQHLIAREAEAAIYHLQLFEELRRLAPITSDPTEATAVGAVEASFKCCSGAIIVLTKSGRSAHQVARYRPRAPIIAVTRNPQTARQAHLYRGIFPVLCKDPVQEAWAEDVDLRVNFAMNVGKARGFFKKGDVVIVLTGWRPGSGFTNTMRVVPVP
How it was run: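 Human PKM2 activity is measured as ATP generation, detected by luciferase-coupled luminescence. The enzyme (0.1 nM) acts on 0.5 mM PEP and 0.1 mM ADP for 1 h at ambient temperature; data are normalized to uninhibited and full-inhibition wells.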

[12] = biological target: Alpha-galactosidase A (Homo sapiens) (UniProt P06280); assay: Counterscreen for Glucocerebrosidase Inhibitors: qHTS Assay for Human alpha-Galactosidase at pH 4.5 (AID 992); conditions: purified enzyme, fluorogenic substrate; series mostly up to 76.9 µM
Alpha-galactosidase A (Homo sapiens), sequence (P06280 whole entry, looked up): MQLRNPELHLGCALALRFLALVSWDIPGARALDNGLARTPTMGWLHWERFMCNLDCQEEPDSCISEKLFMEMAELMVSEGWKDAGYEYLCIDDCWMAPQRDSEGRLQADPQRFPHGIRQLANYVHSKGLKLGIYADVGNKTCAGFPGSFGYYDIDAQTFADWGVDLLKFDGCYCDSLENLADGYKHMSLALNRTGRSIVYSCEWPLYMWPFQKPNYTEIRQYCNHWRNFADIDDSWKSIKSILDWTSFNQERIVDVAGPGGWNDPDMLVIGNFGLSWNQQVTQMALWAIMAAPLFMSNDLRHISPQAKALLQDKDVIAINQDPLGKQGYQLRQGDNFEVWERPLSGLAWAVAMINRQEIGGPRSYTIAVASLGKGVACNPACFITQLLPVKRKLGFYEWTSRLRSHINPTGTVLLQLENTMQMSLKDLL
How it was run: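 Quantitative HTS: compounds tested from 0.7 nM up to 77 uM against 2 nM enzyme with 80 uM 4-MU alpha-D-galactopyranoside. The 20 min room-temperature reaction is stopped with 1M NaOH/1M glycine, pH 10.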

[13] = biological target: alpha-glucosidase (Oryza sativa, rice) (UniProt Q653V4); assay: Counterscreen for Glucocerebrosidase Inhibitors: qHTS Assay for Rice alpha-Glucosidase at pH 5.0 (AID 997); conditions: rice alpha-glucosidase enzyme activity; series mostly up to 76.9 µM
How it was run: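 Rice alpha-glucosidase (4 nM final) with 400 uM 4-methylumbelliferyl-alpha-D-glucopyranoside in citrate buffer pH 5.0, 20 min at room temperature, stopped at pH 10; fluorescence 365/440 nm, compounds 0.7 nM–77 uM, AC50 from Hill fits.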

[14] = qHTS Assay for Lipid Storage Modulators (AID 1519; calls by dose curve); conditions: Drosophila S3 cells, BODIPY lipid droplet/cell ratio, laser cytometry, cells loaded with oleic acid; for activity change, negative = inhibition: at 57.5 µM (top of the series)
How it was run: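 Cells seeded at 5,000 per well were treated with compounds over a concentration series and loaded with oleic acid (400 uM, as added). Lipid droplet fluorescence (488 nm excitation, 500-530 nm channel) was read by laser-scanning cytometry and normalized to 20 uM Triacsin C.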

[15] = biological target: Ubiquitin carboxyl-terminal hydrolase 1 (Homo sapiens) (UniProt O94782); assay: Inhibitors of USP1/UAF1: Pilot qHTS (AID 504865); conditions: purified USP1/UAF1, Ub-rhodamine cleavage fluorescence; series mostly up to 114 µM;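 further: rhodamine fluorescence freed from ubiquitin-rhodamine substrate followed over time; top concentration of the series differs between compounds; nearly all actives have a fitted effect of over 35% in size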
Ubiquitin carboxyl-terminal hydrolase 1 (Homo sapiens), sequence (O94782 whole entry, looked up): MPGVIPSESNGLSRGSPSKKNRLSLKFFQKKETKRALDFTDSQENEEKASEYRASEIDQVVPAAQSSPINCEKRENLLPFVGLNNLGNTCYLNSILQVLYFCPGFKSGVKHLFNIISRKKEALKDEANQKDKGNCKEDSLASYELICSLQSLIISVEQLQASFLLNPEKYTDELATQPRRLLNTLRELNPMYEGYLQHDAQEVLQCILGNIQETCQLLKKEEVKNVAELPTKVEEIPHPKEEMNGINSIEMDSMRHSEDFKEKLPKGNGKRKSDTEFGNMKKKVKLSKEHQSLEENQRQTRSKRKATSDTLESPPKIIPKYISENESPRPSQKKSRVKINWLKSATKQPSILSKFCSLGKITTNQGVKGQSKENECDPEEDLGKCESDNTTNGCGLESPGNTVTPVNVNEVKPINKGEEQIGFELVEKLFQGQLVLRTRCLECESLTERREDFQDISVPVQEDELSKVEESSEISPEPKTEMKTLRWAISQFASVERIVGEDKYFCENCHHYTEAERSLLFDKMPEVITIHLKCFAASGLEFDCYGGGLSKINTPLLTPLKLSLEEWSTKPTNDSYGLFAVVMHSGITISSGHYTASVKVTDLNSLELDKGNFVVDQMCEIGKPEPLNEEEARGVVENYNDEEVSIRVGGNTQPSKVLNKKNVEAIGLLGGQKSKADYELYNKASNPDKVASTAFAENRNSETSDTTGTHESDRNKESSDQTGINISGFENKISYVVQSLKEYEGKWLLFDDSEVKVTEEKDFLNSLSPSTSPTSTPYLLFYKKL
How it was run: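 Enzyme-free wells gave the negative control, while test wells held 1nM USP1/UAF1 preincubated with compound for 15 min at room temperature. Ub-Rho at 150nM final started the reaction, and fluorescence at 480/540 nm was recorded kinetically.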

[16] = biological target: DNA dC->dU-editing enzyme APOBEC-3G (Homo sapiens) (UniProt Q9HC16); assay: qHTS for inhibitors of Vif-A3G interactions: Validation (AID 588379); conditions: Vif-A3G protein interaction assay; series mostly up to 46.1 µM
DNA dC->dU-editing enzyme APOBEC-3G (Homo sapiens), sequence (Q9HC16 whole entry, looked up): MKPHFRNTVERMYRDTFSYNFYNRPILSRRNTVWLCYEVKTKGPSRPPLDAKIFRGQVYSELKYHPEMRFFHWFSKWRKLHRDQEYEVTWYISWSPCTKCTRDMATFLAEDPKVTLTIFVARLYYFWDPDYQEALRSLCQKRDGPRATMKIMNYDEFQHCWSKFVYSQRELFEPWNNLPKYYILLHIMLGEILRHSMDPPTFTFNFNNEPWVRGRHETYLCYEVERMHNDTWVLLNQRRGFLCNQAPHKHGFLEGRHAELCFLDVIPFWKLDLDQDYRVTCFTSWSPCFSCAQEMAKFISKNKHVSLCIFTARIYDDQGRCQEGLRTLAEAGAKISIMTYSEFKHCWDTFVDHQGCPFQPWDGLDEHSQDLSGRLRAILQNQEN
How it was run: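 HeLa cells stably expressing Vif and A3G-eYFP, 700 cells/well, incubated overnight at 37 deg C, then exposed to compound overnight at 37 deg C. Inhibition of Vif-mediated degradation read as increased yellow fluorescence (Ex 488/Em 500-530) by laser-scanning cytometry.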

[17] = tested on: Zika virus NS2B-NS3 protease; assay: Primary screen GU AMC qHTS for Zika virus inhibitors (AID 1347154); conditions: Zika NS2B-NS3 unlinked protease, AMC fluorogenic substrate; series mostly up to 54.1 µM; further: nearly all actives have a fitted effect of over 70% in size
How it was run: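 Unlinked Zika NS2B hydrophilic domain/NS3 protease domain noncovalent complex (25 nM final) in 10 mM Tris-HCl pH 8.0, 0.01% Tween 20, with AMC peptide substrate. Fluorescence (ex 340, em 450 nm) change over 15 min, room temperature; percent inhibition fitted to 4-parameter Hill equation.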

[18] = Primary qHTS for small molecule stabilizers of the endoplasmic reticulum resident proteome: Secreted ER Calcium Modulated Protein (SERCaMP) assay (AID 1508630); conditions: SH-SY5Y GLuc-SERCaMP (Gaussia luciferase released on ER calcium loss) secretion, thapsigargin, luminescence; series mostly up to 38.4 µM
How it was run: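 GLuc-SERCaMP-expressing SH-SY5Y cells, pretreated 16 h with compound, are challenged with thapsigargin to empty ER calcium stores; after 4 h, coelenterazine is added directly to the medium and luminescence is imaged.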

[19] = biological target: Cytochrome P450 1A2 (Homo sapiens) (UniProt P05177); assay: p450-cyp1a2 (AID 410; calls by dose curve; further: potency means the concentration at half of the fitted maximal effect); conditions: recombinant CYP1A2, luciferin-ME demethylation, luminescence; series mostly up to 57 µM
Cytochrome P450 1A2 (Homo sapiens), sequence (P05177 whole entry, looked up): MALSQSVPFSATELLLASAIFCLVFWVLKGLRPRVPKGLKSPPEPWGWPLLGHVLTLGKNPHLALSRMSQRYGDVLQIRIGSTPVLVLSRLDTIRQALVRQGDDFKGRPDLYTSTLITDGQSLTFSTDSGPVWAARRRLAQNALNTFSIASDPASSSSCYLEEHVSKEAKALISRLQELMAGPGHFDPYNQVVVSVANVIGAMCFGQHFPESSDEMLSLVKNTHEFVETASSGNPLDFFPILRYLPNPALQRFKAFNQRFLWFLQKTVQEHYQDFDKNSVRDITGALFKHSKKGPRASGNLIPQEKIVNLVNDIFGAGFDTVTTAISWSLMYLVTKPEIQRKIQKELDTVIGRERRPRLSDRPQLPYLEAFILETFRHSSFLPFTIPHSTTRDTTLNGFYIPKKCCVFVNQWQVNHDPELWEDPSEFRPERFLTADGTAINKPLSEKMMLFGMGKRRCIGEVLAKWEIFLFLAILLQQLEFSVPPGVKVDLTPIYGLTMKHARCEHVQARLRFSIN
How it was run: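 20nM CYP1A2 with 100uM Luciferin-ME (at Km) in 100mM KPO4; compound preincubated 10 min, NADPH regeneration added, 60 min at room temperature. Luciferin quantified by luminescence after detection reagent; normalized to 57 uM furafylline.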

[20] = biological target: Cytochrome P450 3A4 (Homo sapiens) (UniProt P08684); assay: qHTS Assay for Activators of Cytochrome P450 3A4 (AID 885); conditions: recombinant CYP3A4, Luciferin-PPXE luminescence, 60 min; series mostly up to 57.1 µM; further: nearly all actives have a fitted effect of over 65% in size
How it was run: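 Signal was normalized against complete inhibition by 57 uM ketoconazole. The reaction used 20nM CYP3A4 with 25uM Luciferin-PPXE, 10-min compound preincubation and a 60-min NADPH-supported step at RT.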

[21] = measured here: cell count channel max response
[22] = measured here: lipid channel max response

**Q.** What does the source list for `N[C@@H](CO)C(=O)O`?
**A.** activity change, negative = inhibition [1]: 6.64% (inactive); activity change, negative = inhibition [2]: 1.99% (inactive); activity, negative = inhibition [3]: -12.9% (inactive); Potency [4]: > 46 µM (inactive); Potency [5]: > 46 µM (inactive); Potency [6]: inactive; Potency [7]: inactive; outcome [8]: inactive; Potency [9]: inactive; Potency [10]: inactive; outcome [11]: inactive; outcome [12]: inactive; outcome [13]: inactive; activity change, negative = inhibition [14]: -1.57% (inactive); max response [14, 21]: 0.892%; max response [14, 22]: -1.78%; Potency [15]: inactive; Potency [16]: inactive; Potency [17]: inactive; Potency [18]: inactive

**Q.** Which activity change, negative = inhibition [1] does the source give for `C[C@@H]1C[C@@H]2[C@H]3CCC4=CC(=O)C=C[C@]4(C)[C@]3(F)[C@@H](O)C[C@@]2(C)[C@@]1(O)C(=O)CO` here?
**A.** -8.71% (inactive)

**Q.** And the Potency [19]?
**A.** inactive

**Q.** And the activity change, negative = inhibition [2]?
**A.** 7.2% (inactive)

**Q.** And the activity, negative = inhibition [3]?
**A.** -19.7% (inactive)

**Q.** What about the Potency [7] of the same compound?
**A.** inactive

**Q.** What about the Potency [9] of the same compound?
**A.** inactive

**Q.** What about the Potency [10] of the same compound?
**A.** inactive

**Q.** What about the outcome [11] of the same compound?
**A.** inactive

**Q.** And the outcome [12]?
**A.** inactive

**Q.** And the outcome [13]?
**A.** inactive

**Q.** And the activity change, negative = inhibition [14]?
**A.** -3.85% (inactive)

**Q.** And the max response [14, 21]?
**A.** 8.23%

**Q.** What about the max response [14, 22] of the same compound?
**A.** 2.65%

**Q.** What about the Potency [16] of the same compound?
**A.** inactive

**Q.** And the Potency [17]?
**A.** inactive

**Q.** What about the Potency [18] of the same compound?
**A.** inactive

**Q.** Which results are given for `NC[C@](O)(CS(=O)(=O)O)c1ccc(Cl)cc1`?
**A.** Potency [19]: inactive and 31.6 µM (active); activity change, negative = inhibition [2]: -5.4% (inactive); Potency [4]: > 46 µM (inactive); Potency [5]: > 46 µM (inactive); Potency [6]: inactive; Potency [7]: inactive; outcome [8]: inactive; Potency [20]: inactive; Potency [9]: inactive; Potency [10]: inactive; outcome [11]: inactive; outcome [12]: inactive; outcome [13]: inactive; activity change, negative = inhibition [14]: -5.03% (inactive); max response [14, 21]: 11.5%; max response [14, 22]: 9.5%; Potency [16]: inactive; Potency [17]: inactive; Potency [18]: inactive
